Results published in PubChem BioAssay AID431 (Sanford-Burnham Center for Chemical Genomics, 2006).
Screen size: about 63,000 compounds; about 1,100 (1.7%) were called active.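 How the source made its calls: active means compounds whose percent cytotoxicity in the single-dose primary screen, scaled between solvent and toxic-drug controls, exceeds 50; inactive means the rest.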 Shown is part of a subset that was picked to be rich in actives. Measured potencies and affinities stand elsewhere.

assay: cytotoxicity in KRAS-transformed pancreatic duct cells, primary screen, cell-based, fluorescence, HTS (AID 431); settings: HPDE-C7K KRASV12 cells, Alamar Blue viability, 48 h; at 10 µM; hits give high values;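 further: 0% = DMSO solvent wells and 100% = doxorubicin-treated wells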

| Structure (SMILES) | cytotoxicity |
| --- | --- |
| COC(=O)CSc1nc(-c2cccs2)ccc1C#N | 12.6% (inactive) |
| COC(=O)c1ccc(C)c(NC(=O)CN(c2ccc3c(c2)OCO3)S(C)(=O)=O)c1 | -3.2% (inactive) |
| CC1(C)CC(=O)C(C=NCC2CCCO2)=C(O)C1 (stereo unspecified) | -19.7% (inactive) |
| S=C(N=Nc1ccccc1)NNc1ccccc1 | 50.5% (active) |
| CCCCC(=O)Nc1ccc(C(=O)NCc2ccncc2)cc1 | -7.4% (inactive) |
| Oc1ccccc1C1Nc2cccc3cccc(c23)N1 | -2.4% (inactive) |
| O=c1oc2cc(O)ccc2c2oc3cc(O)ccc3c12 | 41% (inactive) |
| O=C(CN1CCc2ccccc2C1)c1cccs1 | -6.1% (inactive) |
| CCN(CC)S(=O)(=O)c1ccc(NC(=O)Cn2c(=O)oc3ccccc32)cc1 | 1.6% (inactive) |
| N#CC1=C(N)Oc2c(ccc3cccnc23)C1c1cccnc1 (stereo unspecified) | 42.1% (inactive) |
| Cc1ccc(NC(=O)CSC2=C(C#N)C(c3ccco3)C3=C(CC(C)(C)CC3=O)N2)cc1 (stereo unspecified) | 54.3% (active) |
| O=C(CN1C(=O)CCSc2ccccc21)Nc1ccccc1 | -22.3% (inactive) |
| CCn1c(SCC(=O)NCc2ccco2)nc2c1c(=O)n(C)c(=O)n2C | -20.9% (inactive) |
| COc1ccc(N2CCN(C(=O)CN3C(=O)C4CC=CCC4C3=O)CC2)cc1 (stereo unspecified) | 0.2% (inactive) |
| COc1cc(C2C(C(=O)OC(C)C)=C(C)Nc3[nH]c(=O)[nH]c(=O)c32)ccc1O (stereo unspecified) | -5.8% (inactive) |
| Cc1cc(C(=O)CN2C(=O)NC(C)(c3cccc(Br)c3)C2=O)c(C)n1Cc1ccco1 (stereo unspecified) | 17% (inactive) |
| Cc1ccc(S(=O)(=O)Cn2nnnc2C(C(C)C)N2CCN(C(=O)c3ccco3)CC2)cc1 (stereo unspecified) | -8.7% (inactive) |
| Nc1c(S(=O)(=O)c2ccccc2)c2nc3ccccc3nc2n1/N=C/c1ccco1 | 45.3% (inactive) |
| Cc1ccc(S(=O)(=O)n2nc(OC(=O)c3c(-c4ccccc4Cl)noc3C)cc2N)cc1 | 73% (active) |
| COC(=O)Nc1ccc(Oc2ccccc2)cc1 | -4.1% (inactive) |
| CN1C(=O)CC(N2CCN(CC(=O)N3CCCC3)CC2)C1=O (stereo unspecified) | -1.8% (inactive) |

| Structure (SMILES) | cytotoxicity |
| --- | --- |
| CN1CCN(CCCN2c3ccccc3Sc3ccc(Cl)cc32)CC1 | 82.7% (active) |
| CCOC(=O)c1ccc(NC(=O)c2nn(CC)cc2Br)cc1 | 0.8% (inactive) |
| Clc1ccccc1-c1nnc2sc(-c3ccncc3)nn12 | 3.4% (inactive) |
| Cn1c(SCC(=O)c2ccc3c(c2)OCO3)nnc1-c1ccccn1 | 3.1% (inactive) |
| COc1ccc(C2=NOC(C(=O)NCCCN3CCOCC3)C2)cc1 (stereo unspecified) | 1.1% (inactive) |
| O=S(=O)(Nc1ccc2c(c1)OCCO2)c1ccc2oc3ccccc3c2c1 | 73% (active) |
| COc1cccc(NS(=O)(=O)c2ccc3[nH]cc(C(=O)NCCN4CCOCC4)c(=O)c3c2)c1 | -12.6% (inactive) |
| COc1ccc(CCn2c(N)c(C#N)c3nc4ccccc4nc32)cc1OC | -1.9% (inactive) |
| N#CCCS(=O)(=O)c1nnnn1-c1ccccc1 | 67.8% (active) |
| CC1CCCN(S(=O)(=O)c2ccc(C(=O)Nc3nnc(-c4ccccc4Cl)o3)cc2)C1 (stereo unspecified) | 63.8% (active) |
| Cc1cccc2cc(C#N)c(SCCN3CCCCC3)nc12 | 57.1% (active) |
| CCC(C)C1C(C#N)=C(N)Oc2n[nH]c(C)c21 (stereo unspecified) | 7.5% (inactive) |
| COc1ccc(CCn2c(C)ccc2C)cc1OC | -8.8% (inactive) |
| COC(=O)C(C)Sc1nc2c(c(=O)[nH]c(=O)n2C)n1CCCc1ccccc1 (stereo unspecified) | -4.9% (inactive) |
| Cc1[nH]n2c(=O)cc(C(C)C)nc2c1-c1ccccc1 | 28.7% (inactive) |
| CCOc1ccccc1NC(=O)NC1CCN(CC(=O)Nc2ccc3c(c2)OCCO3)CC1 | -18.3% (inactive) |
| CC1(C)NC(=O)N(CC(O)COc2ccccc2C(=O)N2CCCCC2)C1=O (stereo unspecified) | -30.9% (inactive) |
| CCOC(=O)c1ccc(OCC(=O)c2ccc(O)cc2O)cc1 | 11.9% (inactive) |
| COc1cc(C(=O)Oc2c(CN3CCOCC3)cc(Cl)c3cccnc23)cc(OC)c1OC | 18.4% (inactive) |
| CC1=C(C#N)C(C)C2=C(CC(C)(C)CC2=O)N1 (stereo unspecified) | -3.6% (inactive) |
| CC(NS(=O)(=O)c1ccc(F)cc1)C(c1cccs1)N1CCN(C)CC1 (stereo unspecified) | -12.3% (inactive) |

| Structure (SMILES) | cytotoxicity |
| --- | --- |
| O=C(Cn1nnc(-c2cc(Cl)ccc2-n2cnnn2)n1)N1CCCc2ccccc21 | -0.5% (inactive) |
| CCCCc1nc(NCCNC(=O)c2ccco2)c(C#N)c2c1CSC(C)(C)C2 | 80.9% (active) |
| Cc1cccc(OCCn2c(=O)n(C)c3ccccc32)c1 | 2.1% (inactive) |
| CCOC(=O)CC(=O)CSc1nc(N)c(C#N)c(-c2ccc(F)cc2)c1C#N | 16.5% (inactive) |
| c1ccc2nc(N3CCOCC3)c(N3CCOCC3)nc2c1 | -2.3% (inactive) |
| NC1=NC2(CCCCC2)n2c(nc3ccccc32)N1 | 19% (inactive) |
| CCOc1ccc(-c2[nH]ncc2-c2ccc(OC)c(OC)c2)c(O)c1 | 51.8% (active) |
| c1ccc2c(c1)nc(N1CCOCC1)c1c3ccccc3[nH]c21 | -52.3% (inactive) |
| CCCOc1ccccc1C1CC(=O)Nc2cc3c(cc21)OCCO3 (stereo unspecified) | 73.4% (active) |
| CCOc1ccccc1N1CC(O)=C(c2nc3ccccc3s2)C1=N | 64.8% (active) |
| CC(C)OC(=O)c1cc(=O)[nH]c2ccccc12 | 13.4% (inactive) |
| O=C(CNCCC1=CCCCC1)Nc1ccccc1N1CCCCC1 | 74.2% (active) |
| CCCSc1nnc(Sc2nnnn2-c2ccccc2)s1 | 88.2% (active) |
| COc1ccc(NC(=O)N2CCCCC2)cc1 | -3.1% (inactive) |
| COc1cccc(Oc2nnnn2-c2ccccc2)c1 | -16.1% (inactive) |
| Cc1ccc(CNc2ccc3c(c2)OCO3)c(C)c1 | 64.8% (active) |
| CC(=O)Nc1cc(C(F)(F)F)ccc1N1CCOCC1 | -2.7% (inactive) |
| COc1cc(NCCCC(C)N)c2ncccc2c1 (stereo unspecified) | 4.4% (inactive) |
| O=C(c1ccccc1)c1ccc(OCC(O)CN2CCOCC2)cc1 (stereo unspecified) | 10.8% (inactive) |
